Data from PubChem BioAssay.
Calls of active or inactive are those of the source.

Tests used:
[1] = E. coli DRC41 culture turbidity changes, primary screen, E. coli filamentation inducer project, strain DRC41, OD650, 48 h (AID 1152);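 also: E. coli MC1000 strain DRC41 lacking acrAB efflux pump and sulA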; conditions: E. coli DRC41 (acrAB sulA), higher = more signal, called active from +8 up or from −8 down
[2] = small-molecule binders of probe aLefty1, primary screen, biochemical, small-molecule microarray, 635/667 nm fluorescence (AID 1153); conditions: higher = more signal;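 also: score merges spot fluorescence with signal-to-noise ratio from the scanned slide images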
[3] = PSAC antagonists in infected red cells, primary screen, cell-based, P. falciparum Indochina, OD700, 1 h (AID 1154); conditions: P. falciparum Indochina infected RBC osmotic lysis, higher = more signal, called active from +8 up or from −8 down
[4] = PSAC antagonists in infected red cells, primary screen, cell-based, P. falciparum Indochina, OD700, 2 h (AID 1155);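 also: lysis reports solute entry through the parasite surface anion channel PSAC; channel blockers reduce lysis of infected cells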; conditions: P. falciparum Indochina infected erythrocytes, osmotic lysis OD700; higher = more signal, called active from +8 up or from −8 down
[5] = osmotic lysis modulators in infected erythrocytes, primary screen, PSAC antagonist project, cell-based, P. falciparum Indochina, OD700, 3 h (AID 1156); conditions: higher = more signal, called active from +8 up or from −8 down
[6] = PSAC antagonists in infected red cells, primary screen, cell-based, P. falciparum Indochina, OD700, 18 h (AID 1157); conditions: P. falciparum Indochina infected erythrocytes, osmotic lysis OD700, 18 h; higher = more signal, called active from +8 up or from −8 down
[7] = modulators of S6 phosphorylation in cells, primary screen, cell-based, A549, cytoblot, luminescence, serum-stimulated (AID 1158); conditions: A549 phospho-S6 cytoblot, 5 h, higher = more signal;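 also: serum-stimulated A549 lung adenocarcinoma cells; signal is phosphorylated S6 detected by cytoblot immunostaining with HRP secondary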
[8] = target: NADPH oxidase 2 (Homo sapiens) (UniProt P04839); test: NOX2-dependent H2O2 signal modulators, primary screen, NOX inhibitor project, cell-based, HEK293-NOX2, PMA-stimulated, Amplex Red fluorescence (AID 1159); conditions: 45 min, higher = more signal, called active from +8 up or from −8 down; also: test concentration not given here
Chain of NADPH oxidase 2 (Homo sapiens) (P04839 whole entry, looked up): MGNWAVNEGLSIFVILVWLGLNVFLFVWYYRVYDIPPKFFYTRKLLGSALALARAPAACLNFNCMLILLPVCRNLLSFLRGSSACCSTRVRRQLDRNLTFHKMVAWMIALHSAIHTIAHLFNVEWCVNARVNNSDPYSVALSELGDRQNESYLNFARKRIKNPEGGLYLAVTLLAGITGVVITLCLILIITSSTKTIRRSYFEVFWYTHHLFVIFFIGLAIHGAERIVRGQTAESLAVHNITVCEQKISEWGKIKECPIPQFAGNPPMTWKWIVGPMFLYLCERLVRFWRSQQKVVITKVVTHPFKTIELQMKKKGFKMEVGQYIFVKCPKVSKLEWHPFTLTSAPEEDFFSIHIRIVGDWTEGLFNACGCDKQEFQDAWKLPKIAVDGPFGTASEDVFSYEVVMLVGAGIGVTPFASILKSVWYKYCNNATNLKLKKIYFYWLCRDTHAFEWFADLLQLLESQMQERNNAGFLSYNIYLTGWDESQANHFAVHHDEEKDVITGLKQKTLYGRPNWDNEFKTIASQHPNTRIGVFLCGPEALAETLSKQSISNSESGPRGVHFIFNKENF

[9] = target: NADPH oxidase 4 (Homo sapiens) (UniProt Q9NPH5); test: NOX4-dependent H2O2 signal modulators, primary screen, NOX inhibitor project, cell-based, HEK293-NOX4, tetracycline-induced, Amplex Red fluorescence (AID 1160); conditions: 45 min, higher = more signal, called active from +8 up or from −8 down
Chain of NADPH oxidase 4 (Homo sapiens) (Q9NPH5 whole entry, looked up): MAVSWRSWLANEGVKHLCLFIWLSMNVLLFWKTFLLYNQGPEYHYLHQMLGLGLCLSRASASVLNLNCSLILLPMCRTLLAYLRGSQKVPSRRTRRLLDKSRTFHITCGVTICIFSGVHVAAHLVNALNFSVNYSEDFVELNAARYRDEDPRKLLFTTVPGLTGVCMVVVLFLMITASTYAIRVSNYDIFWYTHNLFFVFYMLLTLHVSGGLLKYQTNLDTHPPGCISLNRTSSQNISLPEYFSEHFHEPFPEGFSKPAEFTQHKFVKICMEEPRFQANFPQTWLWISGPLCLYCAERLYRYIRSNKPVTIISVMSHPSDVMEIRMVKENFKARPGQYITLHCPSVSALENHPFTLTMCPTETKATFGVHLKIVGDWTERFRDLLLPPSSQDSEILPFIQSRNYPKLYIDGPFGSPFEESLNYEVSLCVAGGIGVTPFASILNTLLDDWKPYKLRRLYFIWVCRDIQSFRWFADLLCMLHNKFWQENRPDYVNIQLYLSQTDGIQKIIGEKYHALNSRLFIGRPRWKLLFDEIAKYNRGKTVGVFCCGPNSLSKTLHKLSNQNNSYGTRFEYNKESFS

[10] = target: NADPH oxidase 5 (Homo sapiens) (UniProt Q96PH1); test: NOX5-dependent H2O2 signal modulators, primary screen, NOX inhibitor project, cell-based, HEK293-NOX5, Amplex Red fluorescence (AID 1161); conditions: HEK293-NOX5, ionomycin, 45 min, higher = more signal
Chain of NADPH oxidase 5 (Homo sapiens) (Q96PH1 whole entry, looked up): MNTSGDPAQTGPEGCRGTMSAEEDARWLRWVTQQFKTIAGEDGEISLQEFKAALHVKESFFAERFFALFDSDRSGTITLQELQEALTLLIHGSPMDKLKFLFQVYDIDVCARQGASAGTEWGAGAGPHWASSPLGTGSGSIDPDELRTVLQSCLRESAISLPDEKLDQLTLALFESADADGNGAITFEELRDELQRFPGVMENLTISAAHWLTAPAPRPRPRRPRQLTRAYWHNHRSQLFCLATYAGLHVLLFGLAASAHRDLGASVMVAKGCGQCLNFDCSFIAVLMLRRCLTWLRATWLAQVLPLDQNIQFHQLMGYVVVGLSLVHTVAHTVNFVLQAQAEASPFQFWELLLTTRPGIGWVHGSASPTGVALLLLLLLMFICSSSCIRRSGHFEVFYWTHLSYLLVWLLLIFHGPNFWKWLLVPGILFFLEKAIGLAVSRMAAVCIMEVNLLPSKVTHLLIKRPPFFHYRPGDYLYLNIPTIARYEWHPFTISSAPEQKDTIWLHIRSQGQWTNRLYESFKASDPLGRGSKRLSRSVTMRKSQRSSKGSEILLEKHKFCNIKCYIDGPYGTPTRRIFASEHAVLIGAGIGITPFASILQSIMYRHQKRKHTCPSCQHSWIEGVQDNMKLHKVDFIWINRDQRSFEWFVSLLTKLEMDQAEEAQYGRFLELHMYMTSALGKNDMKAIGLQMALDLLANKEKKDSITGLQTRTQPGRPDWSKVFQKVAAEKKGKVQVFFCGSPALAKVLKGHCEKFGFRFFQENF

[11] = A549 cell viability effects, profiling panel, calcein-AM fluorescence, 48 h, basal (AID 1162); conditions: higher = more signal; also: test concentration not given here
[12] = adipocyte viability effects, profiling panel, cell-based, 3T3-L1 adipocytes, calcein-AM fluorescence, 48 h, basal (AID 1163); conditions: 3T3-L1 adipocytes viability, higher = more signal; also: test concentration not given here
[13] = HepG2 cell viability effects, profiling panel, calcein-AM fluorescence, 48 h, basal (AID 1164); conditions: higher = more signal; also: test concentration not given here
[14] = MM1S cell viability effects, profiling panel, calcein-AM fluorescence, 48 h, basal (AID 1165); conditions: higher = more signal;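 also: viability of MM1S multiple myeloma cells under basal unstimulated conditions; test concentration not given here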
[15] = basal RPMI8226 viability, no added stimulus, profiling panel, cell-based, calcein-AM fluorescence, 48 h, PK04 Diversity Set (AID 1166); conditions: RPMI8226 myeloma viability, higher = more signal;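 also: cells grown under basal conditions without added stimulus; test concentration not given here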
[16] = basal HepG2 mitochondrial membrane potential changes, profiling panel, cell-based, JC-1 fluorescence, 24 h, 100 nL compound (AID 1167); conditions: higher = more signal; also: test concentration not given here
[17] = basal 3T3-L1 adipocyte mitochondrial potential changes, profiling panel, cell-based, JC-1 fluorescence, 3T3-L1 adipocytes, 24 h, 100 nL compound (AID 1168); conditions: JC-1 mitochondrial fluorescence, higher = more signal, called active from +8 up or from −8 down; also: test concentration not given here
[18] = basal RPMI8226 mitochondrial membrane potential changes, profiling panel, cell-based, JC-1 fluorescence, 24 h, 100 nL compound (AID 1169); conditions: RPMI8226 myeloma, JC-1 mitochondrial potential fluorescence, higher = more signal; also: test concentration not given here
[19] = basal MM1S mitochondrial membrane potential changes, profiling panel, cell-based, JC-1 fluorescence, 24 h, 100 nL compound (AID 1170); conditions: higher = more signal; also: test concentration not given here
[20] = A549 lung cancer cell viability effects, profiling panel, resazurin fluorescence, 24 h, PK04 Diversity Set (AID 1171); conditions: higher = more signal, called active from +8 up or from −8 down; also: test concentration not given here

| SMILES | z-score [1] | composite z-score [2] | z-score [3] | z-score [4] | z-score [5] | z-score [6] | z-score [7] | z-score [8] | z-score [9] | z-score [10] | z-score [11] | z-score [12] | z-score [13] | z-score [14] | z-score [15] | z-score [16] | z-score [17] | z-score [18] | z-score [19] | z-score [20] |
| --- | --- | --- | --- | --- | --- | --- | --- | --- | --- | --- | --- | --- | --- | --- | --- | --- | --- | --- | --- | --- |
| C=CC[C@]1(C(=O)NCCN2CCOCC2)N=C(c2ccc(OCCCO)cc2)O[C@H]1c1ccccc1 | -0.151 (inactive) | 0.296 | 4.72 (inactive) | 0.644 (inactive) | 0.168 (inactive) | 0.275 (inactive) | -0.45 | 0.0905 (inactive) | -0.0559 (inactive) | 0.115 | -0.139 | -0.0761 | -0.0656 | -0.736 | 0.0634 | -0.607 | -0.442 (inactive) | -0.176 | -0.255 | 1.63 (inactive) |
| COc1cc2c(cc1O)C(C)N(Cc1sc3ccccc3c1Cl)CC2 (stereo not given) | 0.268 (inactive) | -0.145 | 4.05 (inactive) | 2.4 (inactive) | 0.334 (inactive) | 1.85 (inactive) | -0.43 | -3.7 (inactive) | -2.3 (inactive) | -3.2 | 0.0824 | -0.0046 | -0.0238 | 0.141 | 0.624 | -1.08 | -0.632 (inactive) | 0.838 | -0.995 | -0.205 (inactive) |
| C[C@H]1C2[C@H](Cc3ccccc3)NC(=O)[C@]23C(=O)N[C@@H](Cc2ccccc2)C(=O)N2CCC[C@H]2C(=O)NC/C=C/CC/C=C/C3[C@@H]2O[C@]12C (stereo not given in full) | -0.488 (inactive) | 0.32 | 1.13 (inactive) | 0.186 (inactive) | 0.0233 (inactive) | 0.599 (inactive) | -0.191 | 1.25 (inactive) | 1.11 (inactive) | 1.25 | -0.168 | 1.18 | -0.512 | -0.132 | -0.876 | 1.11 | 0.308 (inactive) | 0.0536 | 0.793 | -0.0612 (inactive) |
| COc1c(C)cc(-c2cc3c(c(CCc4ccccc4)n2)[Si](C(C)C)(C(C)C)O[C@H]3c2ccccc2)cc1C | -1.05 (inactive) | -0.147 | 4.98 (inactive) | 2.59 (inactive) | 0.576 (inactive) | 1.09 (inactive) | -0.673 | 0.283 (inactive) | 1.11 (inactive) | 0.201 | -0.216 | -0.945 | 0.297 | -3.19 | -3.11 | -2.39 | -0.729 (inactive) | -1.04 | -1.24 | 0.453 (inactive) |
| COC(=O)C(CC#Cc1ccc2c(c1)[C@]1(C(=O)N2)[C@H](C(=O)N2CCCCCCC2)[C@H]2C(=O)O[C@H](c3ccccc3)[C@H](c3ccccc3)N2[C@@H]1c1ccc(OCCO)cc1)C(=O)OC | -0.215 (inactive) | 3.14 | 13.7 (active) | 2.51 (inactive) | -5.71 (inactive) | 0.588 (inactive) | -0.779 | 0.985 (inactive) | 0.827 (inactive) | 1.6 | -0.369 | 0.231 | 0.0259 | -0.236 | 0.164 | -0.738 | -2.32 (inactive) | -1.04 | -1.44 | 1.29 (inactive) |
| C=C(COC)C(=O)CC[C@H](OC(C)=O)c1ccc(CO)o1 | 0.82 (inactive) | -0.0061 | 0.421 (inactive) | 0.112 (inactive) | -0.0728 (inactive) | -1.12 (inactive) | 0.555 | -1.04 (inactive) | -0.207 (inactive) | -1.31 | 0.0053 | 0.972 | -0.582 | 0.657 | 1.76 | 0.378 | -0.587 (inactive) | -0.563 | -0.434 | 0.642 (inactive) |
| C=CCOC(=O)[C@@H]1[C@H]2C(=O)O[C@H](c3ccccc3)[C@H](c3ccccc3)N2[C@H](c2ccc(OCCOC(=O)[C@H]3C[C@H]4C(=O)N[C@@H](CCCCN(C)C)C(=O)N4[C@H]3c3cccc(OCCO)c3)cc2)[C@@]12C(=O)Nc1ccccc12 | 0.171 (inactive) | 0.464 | 0.323 (inactive) | 0.0285 (inactive) | -0.703 (inactive) | 0.0555 (inactive) | -0.547 | 0.209 (inactive) | -0.186 (inactive) | -0.538 | -0.555 | -0.453 | -0.113 | 0.293 | -2.17 | -1.29 | -0.5 (inactive) | -0.928 | -0.689 | 0.64 (inactive) |
| COc1ccc(CCNC(=O)[C@@]2(c3ccc([N+](=O)[O-])cc3)CC(=O)N(C3CCCCC3)[C@@H]2c2ccc(CO)cc2I)cc1 | 0.423 (inactive) | 0.0341 | 11.9 (active) | 1.78 (inactive) | 3.17 (inactive) | 1.04 (inactive) | -0.189 | 1.3 (inactive) | -1.04 (inactive) | 2.21 | 0.507 | 0.969 | -0.348 | -2.41 | -2.58 | 1.31 | 0.72 (inactive) | -0.293 | 0.379 | -1.11 (inactive) |
| Cc1ccc(S[C@]2(C(=O)NCc3ccccc3)CC(=O)N(Cc3ccccc3C(F)(F)F)[C@@H]2c2ccc(CO)cc2I)cc1 | 0.852 (inactive) | 0.056 | 5.8 (inactive) | 0.943 (inactive) | 0.836 (inactive) | 0.279 (inactive) | 0.316 | 0.708 (inactive) | -1.5 (inactive) | 1.11 | 1.13 | 0.615 | 0.024 | -2.39 | -2.16 | -0.741 | -0.841 (inactive) | -0.491 | -0.518 | 1.15 (inactive) |
